Reference: paper PMC5540273 (PLoS ONE, 2017)

Tests used:
Conditions in all cases: concentration: 1 μM,replicates: in singlicate; n = 1
NEK11 = system: NEK11
NEK1 = system: NEK1
NEK2 = system: NEK2
NEK3 = system: NEK3
NEK4 = system: NEK4
NEK5 = system: NEK5
NEK6 = system: NEK6
NEK7 = system: NEK7
NEK9 = system: NEK9
NIK = system: T1, NIK
T1 construct: gene MAP3K14
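Note: KINOMEscan kinase panel screen.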

Compound	%Inh (NEK11) [%]	%Inh (NEK1) [%]	%Inh (NEK2) [%]	%Inh (NEK3) [%]	%Inh (NEK4) [%]	%Inh (NEK5) [%]	%Inh (NEK6) [%]	%Inh (NEK7) [%]	%Inh (NEK9) [%]	%Inh (NIK) [%]
CC(C(=O)NC1CCN(c2ccnc(Nc3ccc(F)cc3)n2)C1)c1ccc(Cl)cc1 (stereo not shown) [GSK1379713]	25	0	0	0	0	15	0	28	34	11
O=C(Nc1ccccc1)c1cccc(Oc2ccc3nccn3n2)c1	20	0	2	17	0	12	0	0	0	34
Cn1ccc2ncnc(Oc3ccc(NC(=O)Nc4cccc(C(F)(F)F)c4)c(Cl)c3)c21	0	0	0	9	0	0	9	0	0	7
O=C(Nc1n[nH]c2cc(-c3ccco3)ccc12)C1CC1 [SB-737447]	24	6	0	28	7	0	0	0	0	0
CC(=O)Nc1ccc(-c2cc3ncnc(SCC(=O)O)c3s2)cc1	0	0	1	12	6	0	4	1	5	11
O=C(Nc1cccc(Oc2ccc3nccn3n2)c1)Nc1cccc(C(F)(F)F)c1	0	0	8	7	0	0	0	0	0	27
Cn1cc(-c2cccc3c(N)c(C(N)=O)nnc23)cn1	0	0	15	22	16	6	5	0	0	21
